17 molecules from ChEMBL document CHEMBL3988442, “University of Dundee, Small-Polar-MMV Screening Library” (2021) can be followed below.

Experiment [1] has as its target T1, Aspartate--tRNA(Asp/Asn) ligase (Mycobacterium tuberculosis (strain ATCC 25618 / H37Rv)) (UniProt P9WFW3). Further: in the data most compounds retested in dose-response had high values.
T1 sequence (whole entry): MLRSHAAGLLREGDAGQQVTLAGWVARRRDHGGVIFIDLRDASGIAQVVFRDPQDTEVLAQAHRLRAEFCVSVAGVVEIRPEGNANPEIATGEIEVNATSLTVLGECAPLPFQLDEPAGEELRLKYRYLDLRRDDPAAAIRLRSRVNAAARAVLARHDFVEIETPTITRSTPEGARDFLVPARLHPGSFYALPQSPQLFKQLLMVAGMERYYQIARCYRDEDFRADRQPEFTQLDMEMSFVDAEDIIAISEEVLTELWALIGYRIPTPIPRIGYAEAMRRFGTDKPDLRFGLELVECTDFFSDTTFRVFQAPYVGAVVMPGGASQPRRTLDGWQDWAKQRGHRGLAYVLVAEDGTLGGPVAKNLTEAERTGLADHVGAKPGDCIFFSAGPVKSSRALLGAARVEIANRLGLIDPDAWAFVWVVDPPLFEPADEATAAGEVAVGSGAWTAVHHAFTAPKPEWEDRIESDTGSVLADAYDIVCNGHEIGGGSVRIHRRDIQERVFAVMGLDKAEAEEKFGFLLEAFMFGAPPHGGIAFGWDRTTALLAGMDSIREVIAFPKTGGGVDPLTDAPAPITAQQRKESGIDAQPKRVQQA
Kind of experiment: Assay for Asp RNA synthetase-1 from Mycobacterium tuberculosis. As to conditions: 30 µM. Also on record: scale not given: direction of the effect not stated beside the values. It counts as functional.

The target in experiment [2] is Shiga toxin 2 (Escherichia coli O157:H7) (UniProt P09385+P09386). Nature of the experiment: E. coli 0.157:H7 Shiga Toxin SOP - stx2 screening assay. Also on record: scale not given: direction of the effect not stated beside the values. It counts as functional. Conditions: 30 µM.

SMILES strings stand for the structures.

For `Cc1nc(O)cc(C2CCN(Cc3cccc(F)c3F)C2)n1` (centres undefined), the Percent Effect is -1.21% in experiment [1] and -17.9% in experiment [2].
Turning to `Cn1cnc(S(=O)(=O)N2CCN(Cc3ccco3)CC2)c1Cl`, the Percent Effect is -2.54% in experiment [1] and 13.8% in experiment [2].
Turning to `CN(C)CCN(C)C(=O)c1cnc2c(c1)nc(-c1ccccc1Cl)n2C`, the Percent Effect in experiment [1] amounted to 7.01%; in experiment [2], 9.89%.
Turning to `Cc1cc(C2CCCN(C(=O)c3c(C)nn4cccnc34)C2)n[nH]1` (centres undefined), the Percent Effect in experiment [1] is -6.19%; in experiment [2] it was 7.06%.
With `CCc1nc(CCNC(=O)NC2CC2)sc1C`, the Percent Effect in experiment [1] is 5.19%; in experiment [2], -0.181%.
Take `Cc1nn(C)c(N2CCOCC2)c1CNCc1ccnc(N(C)C)c1`: the Percent Effect in experiment [1] is -1.27%; in experiment [2], 25.6%.
Turning to `CC(NC(=O)NCCCn1ccnc1)c1ccc2c(c1)OCCCO2` (centres undefined), the values for the Percent Effect in experiment [1] and in experiment [2] were 1.46% and 20.4%, respectively.
With `COc1ccc(C2SC(C)=Nc3c2c(=O)[nH]n3C2CCCCC2)cc1O` (centres undefined), the Percent Effect in experiment [1] was 3.89%; in experiment [2], -40%.
As for `Cc1ccc(C(=O)N2CCC3(CCC(=O)N(CC(N)=O)C3)CC2)c(O)c1`, the Percent Effect in experiment [1] is -0.585%; in experiment [2], -12.4%.
The like results for `Cc1ccc(C(=O)N2CCC3(CCN(C(=O)c4cccnc4)C3)CC2)o1` were, in that order, 5.85% and -10.6%.
As for `Clc1ccc2cccnc2c1CN1CCCC1Cn1cncn1` (centres undefined), the Percent Effect in experiment [1] is -0.524%; in experiment [2], 0.609%.
For the molecule `O=C(Nc1cccc(CN2CCOC2=O)c1)N1CCOCC1`, the Percent Effect is 1.78% in experiment [1] and -57.1% in experiment [2].
Regarding `Cc1cc(CN(C)C(=O)NC(C)c2nncn2C)no1` (centres undefined), the Percent Effect in experiment [1] is -3.43%; in experiment [2], 6.65%.
In the case of `COCCC(=O)N1CCc2cc(Cl)cc(Cl)c2C1`, the results for the Percent Effect in experiment [1] and in experiment [2] were 1.46% and -18.1%, respectively.
Take `Cc1noc(C)c1CCC(=O)N1CCN(CCn2cccn2)CC1`: the values for the Percent Effect in experiment [1] and in experiment [2] were -5.26% and -11.4%, respectively.
As to `COC(=O)c1ccc(N2CCN(C(=O)c3cc(C)on3)C(C)C2)cc1` (centres undefined), the values for the Percent Effect in experiment [1] and in experiment [2] were 5.2% and 23.5%, respectively.
As to `COc1ccc(CNC(=O)NC2CCN(CC(F)F)CC2)cc1C`, the Percent Effect in experiment [1] is -0.127%; in experiment [2] it was -3.6%.
